39 molecules from PubChem BioAssay (NCATS) can be followed below.

Results filed as inconclusive are left out. A number with no mark means an inactive call. Active and inactive are the calls of the source. The call rests on the fitted dose curve; in most records, active means well fitted inhibition curve with a large enough effect; inconclusive means small, poorly fitted or top-dose-only effect; inactive means flat fitted curve, though single readings scatter.
Potency means the concentration at half of the fitted maximal effect.

In one experiment the test system is CP266. The experiment in a line: qHTS profiling for inhibitors of Plasmodium falciparum proliferation (AID 504749). Further: nearly all actives have a fitted effect of over 60% in size.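 On activity, negative = inhibition: 0% = DMSO vehicle and full inhibition = artemisinin control.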 Conditions: P. falciparum in erythrocytes, SYBR Green DNA, 72 h; series mostly up to 28.7 µM; activity, negative = inhibition: at the top concentration. In short, it runs like this: (§1)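 P. falciparum-infected erythrocytes (0.3% parasitemia, 2.5% hematocrit) incubated with compound 72 h at 37 C, 5% CO2. Parasite DNA detected by SYBR Green after lysis, overnight at room temperature; normalised to 0.29 uM artemisinin and DMSO.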
As to `C=C(C)C1CC=C(C)CC1` (stereo not drawn), the “activity, negative = inhibition” value was -6.96%.

On to `F[Si-2](F)(F)(F)(F)F`, for which the “activity, negative = inhibition” value was 3.92%.

Regarding `CC1=CC(=O)NS(=O)(=O)O1`, the “activity, negative = inhibition” value was 0.337%.

For the molecule `O=C(O)c1ccc(OCCn2ccnc2)cc1`, the “activity, negative = inhibition” value is -23.9%.

On to `CO`, for which the “activity, negative = inhibition” value is -13.7%.

Take `C[C@H](CCC(=O)O)[C@H]1CC[C@H]2[C@@H]3CC[C@@H]4C[C@H](O)CC[C@]4(C)[C@H]3C[C@H](O)[C@]12C`: the “activity, negative = inhibition” value is -18%.

Take `CC1=CC(=C(c2ccc(N)cc2)c2ccc(N)cc2)C=CC1=N`: the Potency is 7.57 µM (active).

Consider `O=C(/C=C/c1cccc(F)c1)NC1CC1`, for which the “activity, negative = inhibition” value is 5.87%.

Consider `CC(CC=O)CCCC(C)(C)O` (stereo not drawn), for which the “activity, negative = inhibition” value was 2.41%.

On to `CC(C)O`, for which the “activity, negative = inhibition” value is -1.48%.

Turning to `CCCc1ccc(C(=O)O)cc1`, the “activity, negative = inhibition” value is 16.2%.

As for `O=C(O)Cc1cc(I)c(Oc2ccc(O)c(I)c2)c(I)c1`, the “activity, negative = inhibition” value was 0.998% [at 12.8 µM].

For `NCC[C@H](O)C(=O)N[C@@H]1C[C@H](N)[C@@H](O[C@H]2O[C@H](CN)CC[C@H]2N)[C@H](O)[C@H]1O[C@H]1O[C@H](CO)[C@@H](O)[C@H](N)[C@H]1O`, the “activity, negative = inhibition” value was -0.459%.

For the molecule `NC(=O)[C@@H]1CCCN1C(=O)[C@H](Cc1cnc[nH]1)NC(=O)[C@@H]1CCC(=O)N1`, the “activity, negative = inhibition” value is -5.32%.

Take `OC[C@H]1O[C@@](CO)(O[C@H]2O[C@H](CO)[C@@H](O)[C@H](O)[C@H]2O)[C@@H](O)[C@@H]1O`: the “activity, negative = inhibition” value is -0.914%.

For `Cc1c(Cl)cccc1Nc1ncccc1C(=O)O`, the “activity, negative = inhibition” value was -0.2%.

As for `CC(/C=C/C=C(\C)C(=O)O[C@@H]1O[C@H](CO[C@@H]2O[C@H](CO)[C@@H](O)[C@H](O)[C@H]2O)[C@@H](O)[C@H](O)[C@H]1O)=C\C=C\C=C(C)\C=C\C=C(/C)C(=O)O[C@@H]1O[C@H](CO[C@@H]2O[C@H](CO)[C@@H](O)[C@H](O)[C@H]2O)[C@@H](O)[C@H](O)[C@H]1O`, the “activity, negative = inhibition” value is 7.48%.

On to `CC(C)[C@@H](N)C(=O)O`, for which the “activity, negative = inhibition” value was -7.79%.

With `O=C(NCCNCC(O)COc1ccc(O)cc1)N1CCOCC1` (stereo not drawn), the “activity, negative = inhibition” value is -2.98%.

Consider `O=S(=O)(O)CC(S)CS` (stereo not drawn), for which the “activity, negative = inhibition” value is -0.196%.

Regarding `NCCN`, the “activity, negative = inhibition” value is 2.06%.

For `O=S(=O)(O)CCCS(=O)(=O)O`, the “activity, negative = inhibition” value is -4.91%.

Turning to `O=C(Nc1ccc(O)cc1)c1ccccc1O`, the “activity, negative = inhibition” value is 0.466%.

As to `CCOC(=O)c1cc(-c2ccccc2)nc2ccc(C)cc12`, the “activity, negative = inhibition” value was -3.19%.

On to `C=CC(C)(O)CC/C=C(\C)CCC=C(C)C` (stereo not drawn), for which the “activity, negative = inhibition” value is -3.83%.

For `O=C(O)COc1ccccc1/C=N/NC(=O)c1ccncc1`, the “activity, negative = inhibition” value was 0.72%.

On to `OC[C@H]1O[C@@H]2O[C@H]3[C@H](O)[C@@H](O)[C@@H](O[C@H]4[C@H](O)[C@@H](O)[C@@H](O[C@H]5[C@H](O)[C@@H](O)[C@@H](O[C@H]6[C@H](O)[C@@H](O)[C@@H](O[C@H]7[C@H](O)[C@@H](O)[C@@H](O[C@H]1[C@H](O)[C@H]2O)O[C@@H]7CO)O[C@@H]6CO)O[C@@H]5CO)O[C@@H]4CO)O[C@@H]3CO`, for which the “activity, negative = inhibition” value is 6.01%.

For the molecule `CN=C1C=CC(=C(c2ccc(N(C)C)cc2)c2ccc(N(C)C)cc2)C=C1`, the Potency is 1.07 µM (active).

As to `CN(Cc1ccccc1)Cc1ccccc1`, the “activity, negative = inhibition” value was -3.86%.

As to `O=C1NCCN1c1ncc([N+](=O)[O-])s1`, the “activity, negative = inhibition” value was -1.65% [at 12.8 µM].

As to `CC(=O)Oc1cc(C(F)(F)F)ccc1C(=O)O`, the “activity, negative = inhibition” value was -1.08% [at 12.8 µM].

Consider `O=[N+]([O-])c1c(Cl)cccc1-c1c[nH]cc1Cl`, for which the “activity, negative = inhibition” value was -24.8%.

Turning to `CC(=O)Nc1c(I)c(C(=O)O)c(I)c(N(C)C(C)=O)c1I`, the “activity, negative = inhibition” value is -28.7%.

Regarding `O=C1N=C2SCCN2C(=O)C1Cc1ccc(Cl)cc1` (stereo not drawn), the “activity, negative = inhibition” value is 3.54%.

`O=C(O)Cc1nn(Cc2ccc(Br)cc2F)c(=O)c2ccccc12`: the “activity, negative = inhibition” value was 1.4%.

Regarding `CCC(C(=O)NC(N)=O)c1ccccc1` (stereo not drawn), the “activity, negative = inhibition” value was 0.11%.

As to `CC(CCc1ccc(O)cc1)NCC(O)c1ccc(O)cc1` (stereo not drawn), the “activity, negative = inhibition” value is 0.346%.

As for `CC/C=C\C/C=C\C/C=C\C/C=C\C/C=C\CCCC(=O)O`, the “activity, negative = inhibition” value is 0.624%.

Regarding `CC1(C)S[C@@H]2[C@H](NC(=O)C3(N)CCCCC3)C(=O)N2[C@H]1C(=O)O`, the “activity, negative = inhibition” value is -21%.

For another experiment, the system named is CP268. The description is as above. Conditions: P. falciparum in erythrocytes, SYBR Green DNA, 72 h; series mostly up to 28.7 µM; activity, negative = inhibition: at the top concentration. The procedure, abridged:
as §1
With `C=C(C)C1CC=C(C)CC1` (stereo not drawn), the “activity, negative = inhibition” value is -4%.

Consider `F[Si-2](F)(F)(F)(F)F`, for which the “activity, negative = inhibition” value was 1.39%.

In the case of `CC1=CC(=O)NS(=O)(=O)O1`, the “activity, negative = inhibition” value is -3%.

For `O=C(O)c1ccc(OCCn2ccnc2)cc1`, the “activity, negative = inhibition” value was -0.0466%.

Take `CO`: the “activity, negative = inhibition” value was 5.46%.

With `C[C@H](CCC(=O)O)[C@H]1CC[C@H]2[C@@H]3CC[C@@H]4C[C@H](O)CC[C@]4(C)[C@H]3C[C@H](O)[C@]12C`, the “activity, negative = inhibition” value was 2.93%.

For the molecule `CC1=CC(=C(c2ccc(N)cc2)c2ccc(N)cc2)C=CC1=N`, the Potency is 6.01 µM (active).

Take `O=C(/C=C/c1cccc(F)c1)NC1CC1`: the “activity, negative = inhibition” value was -1.13%.

On to `CC(CC=O)CCCC(C)(C)O` (stereo not drawn), for which the “activity, negative = inhibition” value is 0.672%.

Turning to `CC(C)O`, the “activity, negative = inhibition” value was 0.942%.

In the case of `CCCc1ccc(C(=O)O)cc1`, the “activity, negative = inhibition” value is 0.683%.

In the case of `O=C(O)Cc1cc(I)c(Oc2ccc(O)c(I)c2)c(I)c1`, the “activity, negative = inhibition” value was -4.1% [at 12.8 µM].

On to `NCC[C@H](O)C(=O)N[C@@H]1C[C@H](N)[C@@H](O[C@H]2O[C@H](CN)CC[C@H]2N)[C@H](O)[C@H]1O[C@H]1O[C@H](CO)[C@@H](O)[C@H](N)[C@H]1O`, for which the “activity, negative = inhibition” value is 4.47%.

For the molecule `NC(=O)[C@@H]1CCCN1C(=O)[C@H](Cc1cnc[nH]1)NC(=O)[C@@H]1CCC(=O)N1`, the “activity, negative = inhibition” value was -2.2%.

Regarding `OC[C@H]1O[C@@](CO)(O[C@H]2O[C@H](CO)[C@@H](O)[C@H](O)[C@H]2O)[C@@H](O)[C@@H]1O`, the “activity, negative = inhibition” value is -2.55%.

As for `Cc1c(Cl)cccc1Nc1ncccc1C(=O)O`, the “activity, negative = inhibition” value is -1.83%.

Consider `CC(/C=C/C=C(\C)C(=O)O[C@@H]1O[C@H](CO[C@@H]2O[C@H](CO)[C@@H](O)[C@H](O)[C@H]2O)[C@@H](O)[C@H](O)[C@H]1O)=C\C=C\C=C(C)\C=C\C=C(/C)C(=O)O[C@@H]1O[C@H](CO[C@@H]2O[C@H](CO)[C@@H](O)[C@H](O)[C@H]2O)[C@@H](O)[C@H](O)[C@H]1O`, for which the “activity, negative = inhibition” value is -0.523%.

For `CC(C)[C@@H](N)C(=O)O`, the “activity, negative = inhibition” value was -2.59%.

For `O=C(NCCNCC(O)COc1ccc(O)cc1)N1CCOCC1` (stereo not drawn), the “activity, negative = inhibition” value was 1.57%.

With `O=S(=O)(O)CC(S)CS` (stereo not drawn), the “activity, negative = inhibition” value is -1.23%.

In the case of `NCCN`, the “activity, negative = inhibition” value is 1.24%.

`O=S(=O)(O)CCCS(=O)(=O)O`: the “activity, negative = inhibition” value was 1.27%.

On to `O=C(Nc1ccc(O)cc1)c1ccccc1O`, for which the “activity, negative = inhibition” value was 2.66%.

With `CCOC(=O)c1cc(-c2ccccc2)nc2ccc(C)cc12`, the “activity, negative = inhibition” value is 6.49%.

Take `C=CC(C)(O)CC/C=C(\C)CCC=C(C)C` (stereo not drawn): the “activity, negative = inhibition” value was -1.63%.

In the case of `O=C(O)COc1ccccc1/C=N/NC(=O)c1ccncc1`, the “activity, negative = inhibition” value is 0.232%.

As to `OC[C@H]1O[C@@H]2O[C@H]3[C@H](O)[C@@H](O)[C@@H](O[C@H]4[C@H](O)[C@@H](O)[C@@H](O[C@H]5[C@H](O)[C@@H](O)[C@@H](O[C@H]6[C@H](O)[C@@H](O)[C@@H](O[C@H]7[C@H](O)[C@@H](O)[C@@H](O[C@H]1[C@H](O)[C@H]2O)O[C@@H]7CO)O[C@@H]6CO)O[C@@H]5CO)O[C@@H]4CO)O[C@@H]3CO`, the “activity, negative = inhibition” value was -14.5%.

For `CN=C1C=CC(=C(c2ccc(N(C)C)cc2)c2ccc(N(C)C)cc2)C=C1`, the Potency was 1.69 µM (active).

As to `CN(Cc1ccccc1)Cc1ccccc1`, the “activity, negative = inhibition” value was -0.123%.

As to `O=C1NCCN1c1ncc([N+](=O)[O-])s1`, the “activity, negative = inhibition” value is 1.27% [at 12.8 µM].

In the case of `CC(=O)Oc1cc(C(F)(F)F)ccc1C(=O)O`, the “activity, negative = inhibition” value was 7.21% [at 12.8 µM].

As to `O=[N+]([O-])c1c(Cl)cccc1-c1c[nH]cc1Cl`, the “activity, negative = inhibition” value was -9.47%.

Consider `CC(=O)Nc1c(I)c(C(=O)O)c(I)c(N(C)C(C)=O)c1I`, for which the “activity, negative = inhibition” value was -2.53%.

With `O=C1N=C2SCCN2C(=O)C1Cc1ccc(Cl)cc1` (stereo not drawn), the “activity, negative = inhibition” value was -5.82%.

For `O=C(O)Cc1nn(Cc2ccc(Br)cc2F)c(=O)c2ccccc12`, the “activity, negative = inhibition” value was -4.59%.

On to `CCC(C(=O)NC(N)=O)c1ccccc1` (stereo not drawn), for which the “activity, negative = inhibition” value was 6.84%.

Take `CC(CCc1ccc(O)cc1)NCC(O)c1ccc(O)cc1` (stereo not drawn): the “activity, negative = inhibition” value was -0.638%.

For the molecule `CC/C=C\C/C=C\C/C=C\C/C=C\C/C=C\CCCC(=O)O`, the “activity, negative = inhibition” value was -5.89%.

On to `CC1(C)S[C@@H]2[C@H](NC(=O)C3(N)CCCCC3)C(=O)N2[C@H]1C(=O)O`, for which the “activity, negative = inhibition” value is -0.876%.
